Records with an inconclusive call do not appear. Entries that show only a call come without a potency. Active and inactive are the calls of the source. Calls come from the whole dose curve.
Experiment: Primary qHTS for Huh7 cytotoxicity: counterscreen for inhibitors of MERS-S pseudotyped particle cell entry (AID 1479147); note: potency is the fitted concentration of half-maximal effect
Settings: cell viability read-out; series mostly up to 57.1 µM

Row | Compound | Potency | outcome
1 | CNC(=O)c1c(I)c(C(=O)NCC(=O)Nc2c(I)c(C(=O)O)c(I)c(C(=O)NCCO)c2I)c(I)c(N(C)C(C)=O)c1I | inactive | –
2 | O=C(O)CSc1nnc(Br)n1-c1ccc(C2CC2)c2ccccc12 | inactive | –
3 | NC(=O)[C@H]1O[C@@H](O)[C@H](O)[C@@H](O)[C@@H]1O | inactive | –
4 | CCCCCCCCCCCCCCCCCCCCCCCCCCCCO | – | inactive [at 0.573 µM]
5 | O=C(N[C@H]1CCS[C@H]2CCC[C@@H](C(=O)O)N2C1=O)[C@@H](S)Cc1ccccc1 | inactive | –
6 | O=C(O)C1=C(CSc2nnnn2CS(=O)(=O)O)CS[C@@H]2[C@@H](NC(=O)[C@H](O)c3ccccc3)C(=O)N12 | inactive | –
7 | CC(C)OC(=O)Nc1ccc2nc(-c3cscn3)[nH]c2c1 | 10 µM (active) | –
8 | Cc1cc(O)ccc1C(C)(C)C | inactive | –
9 | N#Cc1cc(-c2n[nH]c(-c3ccncc3)n2)ccn1 | inactive | –
10 | FC(F)(F)C(F)(F)C(F)(F)C(F)(F)C(F)(F)C(F)(F)F | inactive | –
11 | NC(=O)[C@@H]1CC[C@@H]2CN1C(=O)N2OS(=O)(=O)O | inactive | –
12 | CCc1ccc(Nc2c(F)c(F)cc(F)c2F)c(CC(=O)O)c1 | inactive | –
13 | CC(C)(C)NC(=O)[C@H]1CC[C@H]2[C@@H]3CC=C4C=C(C(=O)O)CC[C@]4(C)[C@H]3CC[C@]12C | inactive | –
14 | O=C(Cn1c(=O)sc2ccc(Cl)cc21)N1CCN(CCO)CC1 | inactive | –
15 | C=C1CCN([C@H](C)[C@](O)(Cn2cncn2)c2ccc(F)cc2F)CC1 | inactive | –

Experiment: Primary qHTS for inhibitors of MERS-S pseudo-typed particle cell entry (AID 1479149); note: nearly all actives have a fitted effect of over 60% in size
Settings: MERS-S pseudotyped particle entry, luciferase; series mostly up to 57.1 µM

Row | Compound | Potency
16 | CCC(C)C(NC(=O)C(Cc1ccc(O)cc1)NC(=O)C(NC(=O)C(CCCN=C(N)N)NC(=O)C(N)CC(=O)O)C(C)C)C(=O)NC(Cc1cnc[nH]1)C(=O)N1CCCC1C(=O)NC(Cc1ccccc1)C(=O)O (stereo unspecified) | inactive
17 | O=C(O)CCSC[C@H]1O[C@@H]2O[C@H]3[C@H](O)[C@@H](O)[C@@H](O[C@H]4[C@H](O)[C@@H](O)[C@@H](O[C@H]5[C@H](O)[C@@H](O)[C@@H](O[C@H]6[C@H](O)[C@@H](O)[C@@H](O[C@H]7[C@H](O)[C@@H](O)[C@@H](O[C@H]8[C@H](O)[C@@H](O)[C@@H](O[C@H]9[C@H](O)[C@@H](O)[C@@H](O[C@H]1[C@H](O)[C@H]2O)O[C@@H]9CSCCC(=O)O)O[C@@H]8CSCCC(=O)O)O[C@@H]7CSCCC(=O)O)O[C@@H]6CSCCC(=O)O)O[C@@H]5CSCCC(=O)O)O[C@@H]4CSCCC(=O)O)O[C@@H]3CSCCC(=O)O | inactive
18 | NC(=O)c1nc(F)c[nH]c1=O | inactive
19 | O=S(=O)(O)CC(S)CS (stereo unspecified) | inactive
20 | COc1ccc2c(O[C@H]3CC4C(=O)N(C)CCCC/C=C\[C@@H]5C[C@@]5(C(=O)NS(=O)(=O)C5CC5)NC(=O)[C@@H]4C3)cc(-c3nc(C(C)C)cs3)nc2c1C (stereo partly specified) | inactive
21 | NC(Cc1cc(I)c(Oc2cc(I)c(O)c(I)c2)c(I)c1)C(=O)O (stereo unspecified) | inactive
22 | CCN1CCCC1CNC(=O)c1cc(S(=O)(=O)CC)ccc1OC (stereo unspecified) | inactive
23 | CN(CC(O)CO)C(=O)c1c(I)c(NC(=O)C(CO)CO)c(I)c(C(=O)N(C)CC(O)CO)c1I (stereo unspecified) | inactive
24 | CC1(C)S[C@@H]2[C@H](NC(=O)C(C(=O)O)c3ccsc3)C(=O)N2[C@H]1C(=O)O (stereo partly specified) | inactive
25 | CC(C)C(=O)OCC(=O)[C@@]12OC(C3CCCCC3)O[C@@H]1C[C@H]1[C@@H]3CCC4=CC(=O)C=C[C@]4(C)[C@H]3[C@@H](O)C[C@@]12C (stereo partly specified) | inactive
26 | CC1=C(C(=O)OCCN(Cc2ccccc2)c2ccccc2)C(c2cccc([N+](=O)[O-])c2)C(P2(=O)OCC(C)(C)CO2)=C(C)N1 (stereo unspecified) | inactive
27 | CC[C@H]1[C@@H](O)[C@@H]2[C@H](CC[C@]3(C)[C@@H]([C@H](C)CCC(=O)O)CC[C@@H]23)[C@@]2(C)CC[C@@H](O)C[C@@H]12 | inactive
28 | CCCC(=O)O[C@]1(C(=O)COC(=O)CC)[C@@H](C)C[C@H]2[C@@H]3CCC4=CC(=O)C=C[C@]4(C)[C@@]3(F)[C@@H](O)C[C@@]21C | inactive
29 | OC[C@H]1O[C@@H](OC[C@H]2O[C@@H](O[C@@H]3[C@@H](O)[C@H](O)O[C@H](CO)[C@H]3O)[C@H](O)[C@@H](O[C@@H]3O[C@H](CO)[C@@H](O)[C@H](O)[C@H]3O)[C@@H]2O)[C@H](O)[C@@H](O)[C@@H]1O | inactive
30 | CC(C)[C@H]1CC[C@H](C)C[C@H]1O | inactive
31 | CCC1(C)OC(=O)N(C)C1=O (stereo unspecified) | inactive

Source: PubChem BioAssay (NCATS)
